Source: PubChem BioAssay
p47phox inh = p47phox (human) inhibition; P14598; p47phox/p22phox peptide binding, fluorescence polarization, 2 h; inhibition, % at 24.7 µM; hit rate 0.53% among 220,000;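 active means inhibition above about 30%, limit read from the data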;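 further: 0% = p47phox with labelled peptide and 100% = labelled peptide alone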
Target sequence (P14598 whole entry, looked up): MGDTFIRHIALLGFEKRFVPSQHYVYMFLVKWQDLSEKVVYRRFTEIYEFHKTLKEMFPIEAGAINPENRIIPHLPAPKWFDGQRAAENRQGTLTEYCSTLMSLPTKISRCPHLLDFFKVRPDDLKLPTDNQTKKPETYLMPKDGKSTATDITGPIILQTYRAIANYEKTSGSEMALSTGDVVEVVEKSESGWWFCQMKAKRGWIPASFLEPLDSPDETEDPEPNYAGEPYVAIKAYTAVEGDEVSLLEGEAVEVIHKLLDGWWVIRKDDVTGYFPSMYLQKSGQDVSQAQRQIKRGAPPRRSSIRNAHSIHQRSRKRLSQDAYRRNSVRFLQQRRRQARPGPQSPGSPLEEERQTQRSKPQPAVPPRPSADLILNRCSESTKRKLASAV
Efa HMGR inh = blocks class II HMG-CoA reductase of Enterococcus faecalis; inhibition, % at 10 µM; hit rate 0.41% among 190,000; purified E. faecalis HMGR, NADPH absorbance 340 nm kinetic;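 active means inhibition above a set limit, the median over all tested compounds plus 3 SD, cut at about 9.5% in these data; inconclusive means no clear call, values can overlap the other calls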;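 further: enzyme runs in reverse so mevalonate oxidation gives rising NADPH absorbance; 0% = complete reaction with DMSO and 100% = background rate lacking mevalonate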
DTT redox prof = compounds producing H2O2 with reducing agent – biochemical, NIH compound library profiling, artefact control for MLSCN library redox annotation, primary screen | AID 878 | hit rate 0.03% among 200,000 | activation, % at 10 µM | DTT-dependent redox cycling H2O2, phenol red/HRP absorbance; 100% = 100 µM peroxide control, 0% = buffer;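 active means activation of at least 50% relative to the plate's high and low controls in the primary single-dose screen; inactive means activation below 50%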;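 further: compound incubated with DTT at 0.8 mM final as the reducing agent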
Ins promoter up = MIN6 insulin promoter up-regulation; MIN6 insulin promoter-GFP reporter, high-content imaging; hits give high values; z-score at 5 µM; hit rate 0.3% among 190,000; AID 1625;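 active means z-score above 3 at 5 µM with at least 500 cells counted in the well; inconclusive means wells under 500 cells, flagged as cytotoxic or low count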
Autophagy mod = modulators of autophagy; MEF GFP-LC3 puncta imaging; test concentration mostly 10 µM; calls only at 10 µM (by protocol); hit rate 0.98% among 190,000;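 active means percentage of spot-positive cells more than 3 SD above its plate mean, without a fluorescence outlier flag or 80% toxicity; inconclusive means no clear call, values can overlap the other calls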;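 further: spot-positive cell cutoff set from DMSO-treated cells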
Arbovirus inh = antivirals against arbovirus infection; inhibition, % at 10 µM; arbovirus infection cell-based antiviral screen; AID 1251; hit rate 0.37% among 200,000; in the data active means inhibition above about 30%
The depositor's hits bear a star; i = inactive; ? = inconclusive; . = no result given; + = active, no number. Only some compounds are listed: those with a hit (about 2.2% of all), similar ones and a draw of the others.

SMILES	p47phox inh	Efa HMGR inh	DTT redox prof	Ins promoter up	Autophagy mod	Arbovirus inh
O=C1NC(=Nc2ccccc2)S/C1=C/c1cccnc1	-3.0	-2.6	-0.1	-0.76	i	9.0
O=C(CCc1ccccc1)Nc1cc(C(=O)O)cc(C(=O)O)c1	6.3	-0.5	-0.1	.	i	0.2
CC(C)CN1CCN(Cc2nc(C(C)C)cs2)CC1CCO (centres undefined)	-4.4	10.6*	-2.0	0.21	i	-4.0
O=C(O)c1ccc(COc2ccccc2/C=C2/NC(=O)N(c3cccc(Cl)c3)C2=O)cc1	-51.6	0.5	-0.4	0.62	i	12.5
CCc1ccc(CNC(=O)Cn2nc(-c3ccccc3)ccc2=O)cc1	-8.2	-5.9	-0.6	-0.04	i	-5.2
Cc1cc(N2CCN(C)CC2)nc2ccc(NC(=S)N3CCC4(CC3)OCCO4)cc12	-18.1	-0.9	-2.1	-0.76	i	-2.0
Cn1nc(-c2ccccc2)c(CSc2ccccc2Cl)c1Cl	34.2*	-3.0	0.2	-0.12	i	-16.5
CCN(Cc1ccccc1)S(=O)(=O)c1cc(C(=O)NCCCN(C)C)ccc1OC	-8.1	11.7*	0.0	0.6	i	15.9
Cc1cccc2[nH]c(SCC(=O)N3CCOCC3)nc12	4.6	11.4*	3.9	-0.37	i	-2.4
CCC1=NN2C(=N)/C(=C\c3cccn3-c3cccc(Cl)c3)C(=O)N=C2S1	-23.4	-0.3	-0.7	-0.25	i	23.4
CC(C)C[C@H](NC(=O)c1ccc(OC2CCN(C(=O)C3CC3)CC2)cc1)C(N)=O	-10.0	-4.9	-0.8	-0.14	i	12.5
CCC(=O)NC1=C(NC(C)c2ccccc2)C(=O)c2ccccc2C1=O (centres undefined)	-0.9	-5.5	-0.2	.	i	6.2
CCSc1ncc(/C=N/Nc2ccccc2)n1C	-9.6	-2.1	3.0	0.03	i	-39.2
O=C(N/N=C/c1cc([N+](=O)[O-])ccc1O)C12CC3CC(CC(C3)C1)C2	18.5	12.8*	0.0	0.98	i	-11.6
O=C(NCc1n[nH]c(=S)n1-c1cccc(Cl)c1)c1cccs1	-5.9	-3.6	-0.3	1.12	i	1.8
CCNC(=O)Nn1c(-c2ccccc2)nc2ccccc2c1=O	4.6	-6.2	2.0	0.86	i	9.2
Cc1ccccc1NC(=O)Cn1nnc(S(=O)(=O)c2ccc(C(C)(C)C)cc2)c1N	1.4	18.2*	0.6	0.35	i	-15.7
CCNc1nc(NCC)n2c(SCC(=O)Nc3ccccc3[N+](=O)[O-])nnc2n1	1.7	-4.0	-0.1	0.38	i	3.1
COc1cc2c(cc1NC(=S)NC(=O)/C=C/c1ccc(OC)c(OC)c1)oc1ccccc12	36.7*	-7.4	0.2	0.09	i	-1.8
CCOC(=O)c1cc(C)sc1NC(=O)C(c1ccccc1)c1ccccc1	-14.8	-2.4	1.1	0.28	i	-5.2
O=C(Cn1c(=O)oc2cc(S(=O)(=O)N3CCCC3)ccc21)N1CCc2ccccc2C1	-7.3	4.2	-1.6	0.89	i	-3.9
Cc1cc(Cl)ccc1NC(=O)/C=N/O	-15.4	.	.	-0.86	.	.
O=C1Nc2ccccc2/C1=N/N=C/c1ccc(-c2ccc([N+](=O)[O-])cc2)o1	51.4*	1.8	0.0	0.53	i	-1.8
Nc1c(C(=O)Nc2ccccc2F)sc2nc(Cc3ccccc3)cc(C(F)(F)F)c12	-11.6	-6.1	0.7	.	+	-4.7
OCCC1CN(Cc2cnc(-c3cccc4ccccc34)nc2)CCN1C1CCCCC1 (centres undefined)	0.0	-0.6	0.9	.	+	-12.6
SMILES	p47phox inh	Efa HMGR inh	DTT redox prof	Ins promoter up	Autophagy mod	Arbovirus inh
O=C(Nc1nc2ccccc2s1)c1ccc(N2CCCCC2)c([N+](=O)[O-])c1	0.6	-6.1	0.3	-0.44	i	37.7*
COc1cc(NCCCCCCCN)c2ncccc2c1	33.6*	-3.8	-0.1	.	i	-34.6
OC[C@@H](O)[C@H](O)C(/C=N/Nc1ccccc1)=N\Nc1ccccc1	-10.0	.	.	-0.9	.	.
N=c1oc2ccc3ccccc3c2cc1-c1nnc2n1CCCCC2	-13.2	3.8	0.4	-0.24	i	4.5
CC(C)(CO)NC(=O)CC1C(=O)NCCN1CC(c1ccccc1)c1ccccc1 (centres undefined)	4.8	10.3*	0.5	0.01	i	3.7
CCN(CC)C(=S)NC(=O)c1cccnc1	6.2	17.8*	0.0	0.35	i	19.2
